Data taken from PubChem BioAssay (EPA / NIEHS).
Activity calls are given as the source filed them. How the source made its calls: active means hit-call score of the fitted dose curve at least 0.9, where 1 is the maximum; inactive means score below 0.9.

What was measured:
[1] = ATG_GLI_CIS: Attagene CIS-FACTORIAL HepG2 Assay for human Zinc Finger Protein GLI1 (AID 2282945); details: HepG2, Attagene cis-factorial reporter mRNA, GLI element; actives raise or lower the signal
Outline: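 HepG2 cells transiently transfected with cis-promoter multiplexed reporter units report endogenous transcription factor activity. After 24 h chemical exposure, reporter mRNA was quantified by RT-PCR, 6-FAM labelling, HpaI digestion and capillary electrophoresis, with bidirectional fitting against DMSO.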

[2] = molecular target: Bile acid receptor (Homo sapiens) (UniProt Q96RI1); experiment: ATG_IR1_CIS: Attagene CIS-FACTORIAL HepG2 Assay for human Nuclear Receptor Subfamily 1 Group H Member 4 (NR1H4), IR1 submotif (AID 2282946); details: IR1 reporter transcription, actives raise or lower the signal
Outline: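 Transient MRTU transfection, HepG2; 24 h dosing; RNA → RT-PCR → 6-FAM primer extension → HpaI digest → capillary electrophoresis fluorescence. Gain/loss of signal fitted relative to DMSO.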

[3] = ATG_GRE_CIS: Attagene CIS-FACTORIAL HepG2 Assay for human Glucocorticoid Response Elements (GRE) (AID 2282947); details: HepG2 GRE cis-reporter, Attagene multiplex mRNA; actives raise or lower the signal
Outline: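 HepG2 cells transiently transfected with multiple cis-promoter reporter units measure endogenous TF activity; 24 h compound exposure. Reporter mRNA quantified by RT-PCR, FAM labelling, HpaI digestion and capillary electrophoresis; bidirectional fit vs DMSO baseline.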

[4] = ATG_ISRE_CIS: Attagene CIS-FACTORIAL HepG2 Assay for human Interferon Regulatory Factor 1 (IRF1) binding to an Interferon-Stimulated Response Element (ISRE) (AID 2282948); details: HepG2 ISRE cis-reporter (Attagene), mRNA transcription readout; actives raise or lower the signal
Outline: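 Transiently transfected HepG2 cells carrying cis-element reporter units, dosed 24 hours. Reporter mRNA quantified by RT-PCR, fluorescent primer extension, HpaI digestion and capillary electrophoresis. Bidirectional fitting relative to DMSO.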

[5] = ATG_M_32_CIS: Attagene CIS-FACTORIAL HepG2 Assay for M32 Transcription Factor (Internal Marker) (AID 2282949); details: HepG2 Attagene cis-factorial M32 reporter, mRNA; actives raise or lower the signal;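 further: background control marker of the multiplexed CIS panel rather than a real target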
Outline: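 Following 24 h chemical exposure of HepG2 cells transiently expressing cis-promoter reporter constructs, reporter transcript levels were determined by RT-PCR with fluorescent labelling and capillary electrophoresis, then fitted bidirectionally against DMSO.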

[6] = ATG_M_06_CIS: Attagene CIS-FACTORIAL HepG2 Assay for M06 Transcription Factor (Internal Marker) (AID 2282950); details: HepG2 Attagene CIS-FACTORIAL M06 internal marker reporter; actives raise or lower the signal
Outline: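 Steps: transfect HepG2 with multiplexed cis-element reporter constructs; dose chemical 24 h; extract RNA with DNase treatment; reverse-transcribe, PCR-amplify, 6-FAM label, HpaI digest; separate fragments by capillary electrophoresis. Activity fitted both directions versus DMSO.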

[7] = molecular target: Hypoxia-inducible factor 1-alpha (Homo sapiens) (UniProt Q16665); experiment: ATG_HIF1a_CIS: Attagene CIS-FACTORIAL HepG2 Assay for human Hypoxia Inducible Factor 1 (HIF1A) (AID 2282951); details: HepG2 Attagene cis-factorial HIF1a reporter transcription; actives raise or lower the signal
Outline: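 HepG2, transient cis-reporter library, 24 h dosing. RNA → RT (oligo dT) → PCR → 6-FAM primer extension → HpaI → CE. Bidirectional curve fit vs DMSO.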

[8] = molecular target: Hepatocyte nuclear factor 6 (Homo sapiens) (UniProt Q9UBC0); experiment: ATG_HNF6_CIS: Attagene CIS-FACTORIAL HepG2 Assay for human Hepatocyte Nuclear Factor 6 (HNF6) (AID 2282952); details: HepG2 Attagene cis-factorial HNF6 reporter transcription; actives raise or lower the signal
Outline: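 Multiplexed mRNA reporter assay in transfected HepG2; 24 h dosing; RT-PCR plus capillary electrophoresis fluorescence; DMSO-referenced bidirectional curve fitting.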

[9] = molecular target: Heat shock factor protein 1 (Homo sapiens) (UniProt Q00613); experiment: ATG_HSE_CIS: Attagene CIS-FACTORIAL HepG2 Assay for human Heat Shock Transcription Factor 1 (HSE) (AID 2282953); details: HepG2 HSE cis-reporter, Attagene RNA transcription; actives raise or lower the signal
Outline: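 Cells were transfected with cis-element-driven reporter constructs, dosed for 24 h, then total RNA was reverse-transcribed and reporter cDNA amplified, FAM-labelled and digested with HpaI. Fragments were resolved by capillary electrophoresis; gain or loss was fitted against DMSO.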

[10] = ATG_MRE_CIS: Attagene CIS-FACTORIAL HepG2 Assay for human Metal Responsive Element (MRE) (AID 2282954); details: HepG2 MRE cis-reporter transcription, Attagene multiplex; actives raise or lower the signal
Outline: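 HepG2 cells transiently transfected with multiple cis-element reporter units measure endogenous MTF1-driven transcription. After 24 h compound exposure, reporter mRNA is quantified by RT-PCR with 6-FAM labelling, HpaI digestion and capillary electrophoresis; bidirectional fits versus DMSO.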

[11] = molecular target: Paired box protein Pax-6 (Homo sapiens) (UniProt P26367); experiment: ATG_Pax6_CIS: Attagene CIS-FACTORIAL HepG2 Assay for human Paired Box 6 (PAX6) (AID 2282956); details: HepG2 CIS-FACTORIAL PAX6 reporter transcription, RNA readout; actives raise or lower the signal
Outline: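 HepG2 cells transiently transfected with cis-promoter-driven multiplexed reporter units sensing endogenous transcription factor activity; 24 h chemical exposure. Reporter mRNA quantified by RT-PCR, 6-FAM labelling, HpaI digestion and capillary electrophoresis; bidirectional fit versus DMSO baseline.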

[12] = ATG_PXRE_CIS: Attagene CIS-FACTORIAL HepG2 Assay for human Pregnane X Receptor Element (PXRE) (AID 2282957); details: HepG2 Attagene CIS-FACTORIAL PXRE reporter, mRNA; actives raise or lower the signal
Outline: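 Cells: HepG2, transiently transfected reporter units under cis promoter control. Exposure: 24 h. Detection: reporter mRNA via RT-PCR/CE fluorescence; bidirectional fitting, DMSO-referenced.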

[13] = ATG_PPRE_CIS: Attagene CIS-FACTORIAL HepG2 Assay for human Peroxisome Proliferator-activated Response Element (PPRE) (AID 2282958); details: HepG2 PPRE cis-element reporter, Attagene transcription factor profiling; actives raise or lower the signal
Outline: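 Transcript-level reporter induction in transfected HepG2 cells after 24 h chemical exposure, quantified by fluorescence from RT-PCR products separated by capillary electrophoresis.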

[14] = ATG_RORE_CIS: Attagene CIS-FACTORIAL HepG2 Assay for human RAR-related Orphan Receptor Element (RORE) (AID 2282959); details: HepG2 Attagene cis-factorial RORE reporter, mRNA; actives raise or lower the signal
Outline: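 Multiplexed reporter assay measuring mRNA induction from a cis promoter element in transiently transfected HepG2 cells after 24 h treatment. Detection via RT-PCR and capillary electrophoresis fluorescence; DMSO serves as baseline.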

[15] = ATG_Sox_CIS: Attagene CIS-FACTORIAL HepG2 Assay for human SRY-box transcription factor (SOX) (AID 2282960); details: HepG2 Attagene cis-factorial SOX reporter, mRNA; actives raise or lower the signal
Outline: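 Cells were transfected with reporter constructs under cis-regulatory promoters, then exposed to chemicals for 24 h. Reporter transcripts were quantified by fluorescence after RT-PCR and capillary electrophoresis; activity was fitted in both directions against DMSO.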

[16] = ATG_SREBP_CIS: Attagene CIS-FACTORIAL HepG2 Assay for human Sterol Regulatory Element Binding (SREBP) (AID 2282962); details: HepG2 Attagene cis-factorial SREBP reporter, mRNA; actives raise or lower the signal
Outline: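 HepG2 cells transiently transfected with multiplexed cis-promoter reporter units sensing endogenous transcription factors; reporter mRNA measured 24 h after dosing by RT-PCR, 6-FAM labeling, HpaI digestion and capillary electrophoresis. Bidirectional fit versus DMSO.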

[17] = molecular target: Signal transducer and activator of transcription 3 (Homo sapiens) (UniProt P40763); experiment: ATG_STAT3_CIS: Attagene CIS-FACTORIAL HepG2 Assay for human Signal Transducer and Activator of Transcription 3 (STAT3) (AID 2282963); details: HepG2, Attagene cis-factorial STAT3 reporter transcription; actives raise or lower the signal
Outline: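 HepG2 cells transiently transfected with cis-element-driven multiple reporter transcription units; after 24 h chemical exposure, reporter mRNA measured by RT-PCR, 6-FAM primer-extension labelling, HpaI digestion and capillary electrophoresis. Bidirectional fitting versus DMSO baseline.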

[18] = ATG_TA_CIS: Attagene CIS-FACTORIAL HepG2 Assay for human TA Basal Promoter (AID 2282964); details: HepG2 Attagene CIS-factorial TA basal promoter reporter; actives raise or lower the signal
Outline: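 Steps: transfect HepG2 with MRTUs; dose 24 h; isolate RNA, DNase-treat, reverse-transcribe; PCR and FAM-label reporter cDNA; digest with HpaI 2h at 37 C; run capillary electrophoresis. Activity fitted both directions against DMSO.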

[19] = molecular target: Transcription factor Sp1 (Homo sapiens) (UniProt P08047); experiment: ATG_Sp1_CIS: Attagene CIS-FACTORIAL HepG2 Assay for human Specificity Protein 1 (Sp1) (AID 2282961); details: HepG2 Sp1 cis-reporter transcription, actives raise or lower the signal
Outline: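 Measures mRNA induction of an Sp1-linked reporter in HepG2 cells 24 h post-dosing. Multiplexed reporters read by RT-PCR and capillary electrophoresis; DMSO serves as negative control and baseline.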

Measured: AC50

Heat shock factor protein 1 (Homo sapiens), sequence (Q00613 whole entry, looked up, the tested form may be a part): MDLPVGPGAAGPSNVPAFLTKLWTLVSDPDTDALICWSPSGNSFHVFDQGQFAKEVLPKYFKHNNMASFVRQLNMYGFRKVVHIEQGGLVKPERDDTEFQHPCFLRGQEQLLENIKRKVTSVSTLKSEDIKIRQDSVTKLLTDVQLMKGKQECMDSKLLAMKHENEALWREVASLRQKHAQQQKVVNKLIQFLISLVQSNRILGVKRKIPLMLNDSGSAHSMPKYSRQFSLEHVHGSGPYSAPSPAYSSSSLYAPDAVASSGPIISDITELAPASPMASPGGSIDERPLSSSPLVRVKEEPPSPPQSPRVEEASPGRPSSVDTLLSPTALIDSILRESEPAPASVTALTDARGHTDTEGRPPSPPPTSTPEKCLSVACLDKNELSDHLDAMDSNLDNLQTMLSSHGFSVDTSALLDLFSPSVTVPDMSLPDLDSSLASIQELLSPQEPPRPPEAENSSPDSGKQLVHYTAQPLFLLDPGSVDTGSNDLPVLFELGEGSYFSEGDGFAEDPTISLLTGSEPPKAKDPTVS
Bile acid receptor (Homo sapiens), sequence (Q96RI1 whole entry, looked up): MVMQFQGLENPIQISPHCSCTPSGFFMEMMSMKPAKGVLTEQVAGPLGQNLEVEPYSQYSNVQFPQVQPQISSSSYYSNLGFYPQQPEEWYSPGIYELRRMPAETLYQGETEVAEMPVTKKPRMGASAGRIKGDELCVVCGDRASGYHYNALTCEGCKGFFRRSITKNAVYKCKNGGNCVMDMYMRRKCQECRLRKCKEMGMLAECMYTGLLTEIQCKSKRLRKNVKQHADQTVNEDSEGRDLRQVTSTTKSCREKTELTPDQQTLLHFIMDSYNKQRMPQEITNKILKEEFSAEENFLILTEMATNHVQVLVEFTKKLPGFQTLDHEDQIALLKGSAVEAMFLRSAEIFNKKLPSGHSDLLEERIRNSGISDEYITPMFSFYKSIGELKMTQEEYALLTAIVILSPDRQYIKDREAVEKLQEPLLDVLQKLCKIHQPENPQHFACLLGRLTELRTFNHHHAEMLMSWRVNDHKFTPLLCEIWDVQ
Hepatocyte nuclear factor 6 (Homo sapiens), sequence (Q9UBC0 whole entry, looked up): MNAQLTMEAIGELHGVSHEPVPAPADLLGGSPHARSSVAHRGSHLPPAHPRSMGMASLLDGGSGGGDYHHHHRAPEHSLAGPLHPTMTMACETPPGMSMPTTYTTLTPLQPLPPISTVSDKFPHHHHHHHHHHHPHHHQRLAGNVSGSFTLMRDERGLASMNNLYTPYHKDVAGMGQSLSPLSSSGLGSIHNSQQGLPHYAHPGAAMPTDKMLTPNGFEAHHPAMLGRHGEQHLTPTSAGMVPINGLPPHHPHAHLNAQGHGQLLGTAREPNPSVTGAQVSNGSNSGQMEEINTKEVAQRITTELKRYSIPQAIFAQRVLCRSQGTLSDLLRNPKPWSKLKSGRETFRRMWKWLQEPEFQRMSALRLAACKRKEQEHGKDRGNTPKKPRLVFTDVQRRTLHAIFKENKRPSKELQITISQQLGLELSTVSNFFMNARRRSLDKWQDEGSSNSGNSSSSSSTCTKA
Transcription factor Sp1 (Homo sapiens), sequence (P08047 whole entry, looked up): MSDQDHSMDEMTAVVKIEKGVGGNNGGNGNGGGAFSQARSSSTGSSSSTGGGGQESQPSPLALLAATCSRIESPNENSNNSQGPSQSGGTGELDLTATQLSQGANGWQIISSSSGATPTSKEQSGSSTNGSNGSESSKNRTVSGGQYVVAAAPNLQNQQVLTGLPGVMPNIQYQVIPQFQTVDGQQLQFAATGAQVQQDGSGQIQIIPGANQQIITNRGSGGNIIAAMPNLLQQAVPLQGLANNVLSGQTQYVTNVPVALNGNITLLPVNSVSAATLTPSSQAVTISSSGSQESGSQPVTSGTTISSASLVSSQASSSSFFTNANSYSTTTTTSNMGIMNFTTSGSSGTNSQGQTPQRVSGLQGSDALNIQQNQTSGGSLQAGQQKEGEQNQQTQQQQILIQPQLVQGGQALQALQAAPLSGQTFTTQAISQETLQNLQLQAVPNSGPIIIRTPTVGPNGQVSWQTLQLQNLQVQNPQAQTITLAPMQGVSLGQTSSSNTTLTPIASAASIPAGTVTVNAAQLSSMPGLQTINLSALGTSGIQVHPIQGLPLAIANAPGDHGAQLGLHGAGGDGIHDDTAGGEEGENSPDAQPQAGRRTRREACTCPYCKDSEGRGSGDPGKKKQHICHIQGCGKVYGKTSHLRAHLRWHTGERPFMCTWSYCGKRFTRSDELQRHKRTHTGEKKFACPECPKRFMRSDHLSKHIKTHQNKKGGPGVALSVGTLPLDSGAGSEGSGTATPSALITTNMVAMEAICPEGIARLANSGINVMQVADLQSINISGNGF
Signal transducer and activator of transcription 3 (Homo sapiens), sequence (P40763 whole entry, looked up): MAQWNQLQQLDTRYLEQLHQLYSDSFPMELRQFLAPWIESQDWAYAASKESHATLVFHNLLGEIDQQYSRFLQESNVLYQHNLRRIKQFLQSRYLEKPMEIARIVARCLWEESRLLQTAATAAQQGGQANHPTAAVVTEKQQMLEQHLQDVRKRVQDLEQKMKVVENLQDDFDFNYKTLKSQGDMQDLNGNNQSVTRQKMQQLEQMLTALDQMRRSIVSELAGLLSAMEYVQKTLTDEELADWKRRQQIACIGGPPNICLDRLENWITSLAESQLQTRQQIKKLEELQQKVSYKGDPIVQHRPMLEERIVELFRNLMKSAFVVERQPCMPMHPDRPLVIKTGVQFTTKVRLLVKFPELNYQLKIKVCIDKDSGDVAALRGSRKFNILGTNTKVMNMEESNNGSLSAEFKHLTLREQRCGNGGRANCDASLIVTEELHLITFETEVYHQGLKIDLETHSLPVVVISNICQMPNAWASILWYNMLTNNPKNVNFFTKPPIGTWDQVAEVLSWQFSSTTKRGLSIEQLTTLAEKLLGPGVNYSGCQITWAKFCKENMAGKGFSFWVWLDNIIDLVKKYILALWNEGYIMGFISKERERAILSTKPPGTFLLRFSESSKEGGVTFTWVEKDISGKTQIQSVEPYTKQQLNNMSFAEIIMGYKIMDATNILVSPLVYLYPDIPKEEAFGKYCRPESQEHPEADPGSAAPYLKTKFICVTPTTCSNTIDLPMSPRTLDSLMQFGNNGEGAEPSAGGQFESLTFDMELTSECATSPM
Paired box protein Pax-6 (Homo sapiens), sequence (P26367 whole entry, looked up): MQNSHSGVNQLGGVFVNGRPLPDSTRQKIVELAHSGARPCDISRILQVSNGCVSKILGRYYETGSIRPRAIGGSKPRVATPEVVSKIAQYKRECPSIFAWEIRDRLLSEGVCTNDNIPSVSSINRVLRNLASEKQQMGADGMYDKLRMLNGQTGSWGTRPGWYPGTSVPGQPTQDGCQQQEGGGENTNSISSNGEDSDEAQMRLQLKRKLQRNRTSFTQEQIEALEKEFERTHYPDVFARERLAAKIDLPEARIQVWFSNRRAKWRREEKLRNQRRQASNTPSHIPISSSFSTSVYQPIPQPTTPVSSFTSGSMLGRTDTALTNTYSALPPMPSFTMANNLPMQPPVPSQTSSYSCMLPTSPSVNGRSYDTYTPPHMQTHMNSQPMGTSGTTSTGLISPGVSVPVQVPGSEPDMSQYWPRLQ
Hypoxia-inducible factor 1-alpha (Homo sapiens), sequence (Q16665 whole entry, looked up): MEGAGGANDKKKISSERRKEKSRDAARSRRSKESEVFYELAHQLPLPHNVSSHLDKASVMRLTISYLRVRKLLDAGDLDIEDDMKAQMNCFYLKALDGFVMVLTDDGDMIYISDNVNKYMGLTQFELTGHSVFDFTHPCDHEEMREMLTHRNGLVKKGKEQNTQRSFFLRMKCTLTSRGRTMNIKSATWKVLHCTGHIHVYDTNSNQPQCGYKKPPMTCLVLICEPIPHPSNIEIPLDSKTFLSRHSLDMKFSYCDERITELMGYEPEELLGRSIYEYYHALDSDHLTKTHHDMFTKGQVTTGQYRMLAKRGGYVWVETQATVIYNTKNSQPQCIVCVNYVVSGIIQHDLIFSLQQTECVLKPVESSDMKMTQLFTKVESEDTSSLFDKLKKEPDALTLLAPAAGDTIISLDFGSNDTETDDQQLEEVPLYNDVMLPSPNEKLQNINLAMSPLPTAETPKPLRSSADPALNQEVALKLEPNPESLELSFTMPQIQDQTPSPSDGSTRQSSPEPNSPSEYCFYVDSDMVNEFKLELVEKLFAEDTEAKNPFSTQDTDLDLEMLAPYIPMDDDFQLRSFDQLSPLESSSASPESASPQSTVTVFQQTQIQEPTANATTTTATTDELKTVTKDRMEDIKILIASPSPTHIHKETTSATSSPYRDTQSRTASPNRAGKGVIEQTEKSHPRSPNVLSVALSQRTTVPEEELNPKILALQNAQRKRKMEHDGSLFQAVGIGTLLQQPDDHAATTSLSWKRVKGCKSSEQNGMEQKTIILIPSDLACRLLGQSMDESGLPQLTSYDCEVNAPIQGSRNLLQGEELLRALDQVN

CCCCCCCCCCCCCCCCCCOS(=O)(=O)O
inactive: [1] | [3] | [4] | [7] | [11] | [12] | [13] | [14] | [15] | [17]
active: [2] 33.4 µM | [5] 53 µM | [6] 54.7 µM | [8] 19.5 µM | [9] 54 µM | [10] 23.2 µM | [16] 52.7 µM | [18] 12.4 µM

Cc1cc(C)c(C=O)c(C)c1
active: [12] 1.61 µM
inactive: [1] | [2] | [3] | [4] | [5] | [6] | [7] | [8] | [9] | [10] | [11] | [13] | [14] | [15] | [19] | [16] | [17] | [18]

Cc1c[nH]c(=O)[nH]c1=O
inactive: [1] | [2] | [3] | [4] | [5] | [6] | [7] | [8] | [9] | [10] | [11] | [12] | [13] | [14] | [15] | [19] | [16] | [17] | [18]

C=CCNCC=C
inactive: [1] | [2] | [3] | [4] | [5] | [6] | [8] | [9] | [10] | [11] | [15] | [19] | [16] | [17] | [18]
active: [7] 28.3 µM | [12] 52.1 µM
